What all share (experiment): HT-SELEX; high values mean tight binding
What all share (details): protein: recombinant; vector His6-GST; dsDNA, one strand shown

One experiment deals with T1, SALL4 ZFC4 WT (HT-SELEX) (Mus musculus, UniProt Q8BX22 870-940).
T1 sequence: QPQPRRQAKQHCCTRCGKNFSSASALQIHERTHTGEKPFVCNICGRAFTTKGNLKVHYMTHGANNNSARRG
The method, boiled down: (§1)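 In triplicate selections of up to 6 cycles, purified recombinant mouse SALL4 zinc finger cluster 4 (residues 870–940, 1 µg) was incubated 10 min at room temperature with library DNA (1.5 µg, then 200 ng) in 100 µl of 10 mM Tris–HCl pH 7.5, 50 mM NaCl, poly(dI-dC) and DTT, and complexes were captured on Ni2+ beads, washed and PCR-amplified. Sequencing was done on MiSeq with scanning for 6-mers. The binding signal is each canonical k-mer's read fraction, reported as fold change against the initial random library.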

Experiment [1] deals with T2, SALL4 ZFC4 R900W (HT-SELEX) (Mus musculus, UniProt Q8BX22 870-940, R900W).
T2 sequence: T1 sequence with R31W
The method, boiled down: as §1

Experiment [2] concerns the target T3, SALL4 ZFC4 G921D (HT-SELEX) (Mus musculus, UniProt Q8BX22 870-940, G921D).
T3 sequence: T1 sequence with G52D
Put shortly:
as §1

The values below come from PMC9838217, “Structure of SALL4 zinc finger domain reveals link between AT-rich DNA binding and Okihiro syndrome”.

Changes are numbered by the printed parent chain.

On to ACCCTA, for which the binding signal with SALL4 ZFC4 WT (HT-SELEX) is 0.864 ± 0.0329 fold-change vs cycle 0; in experiment [1] it was 0.973 ± 0.0359 fold-change vs cycle 0; in experiment [2], 0.982 ± 0.053 fold-change vs cycle 0.

CATGCC: the binding signal in the experiment with SALL4 ZFC4 WT (HT-SELEX) worked out at 0.31 ± 0.0224 fold-change vs cycle 0; in experiment [1], 0.354 ± 0.0129 fold-change vs cycle 0; in experiment [2] it was 0.48 ± 0.0491 fold-change vs cycle 0.

Consider AACGGA, for which the binding signal in the experiment with SALL4 ZFC4 WT (HT-SELEX) came out at 0.714 ± 0.0406 fold-change vs cycle 0; in experiment [1], 0.846 ± 0.0545 fold-change vs cycle 0; in experiment [2], 0.859 ± 0.0492 fold-change vs cycle 0.

ACGATC: the binding signal is 0.662 ± 0.038 fold-change vs cycle 0 with SALL4 ZFC4 WT (HT-SELEX), 0.773 ± 0.0211 fold-change vs cycle 0 in experiment [1] and 0.907 ± 0.0183 fold-change vs cycle 0 in experiment [2].

Turning to GAACAA, the binding signal with SALL4 ZFC4 WT (HT-SELEX) stood at 1.17 ± 0.0569 fold-change vs cycle 0; in experiment [1] it was 1.32 ± 0.0741 fold-change vs cycle 0; in experiment [2], 1.28 ± 0.0879 fold-change vs cycle 0.

As to GCGAAA, the binding signal in the experiment with SALL4 ZFC4 WT (HT-SELEX) was 0.363 ± 0.0241 fold-change vs cycle 0; in experiment [1], 0.395 ± 0.00888 fold-change vs cycle 0; in experiment [2], 0.534 ± 0.0715 fold-change vs cycle 0.

As for AGGCAA, the binding signal in the experiment with SALL4 ZFC4 WT (HT-SELEX) came out at 0.538 ± 0.0205 fold-change vs cycle 0; in experiment [1], 0.6566 ± 0.00197 fold-change vs cycle 0; in experiment [2], 0.754 ± 0.0411 fold-change vs cycle 0.

Regarding ATAATA, the results for the binding signal (with SALL4 ZFC4 WT (HT-SELEX); in experiment [1]; in experiment [2]) were 4.87 ± 0.591 fold-change vs cycle 0, 2.66 ± 0.215 fold-change vs cycle 0 and 2.24 ± 0.293 fold-change vs cycle 0, respectively.

On to CGTATA, for which the binding signal with SALL4 ZFC4 WT (HT-SELEX) was 1.19 ± 0.0262 fold-change vs cycle 0; in experiment [1], 1.2 ± 0.0145 fold-change vs cycle 0; in experiment [2] it was 1.18 ± 0.0335 fold-change vs cycle 0.

As for CTAACC, the binding signal amounted to 0.863 ± 0.0299 fold-change vs cycle 0 with SALL4 ZFC4 WT (HT-SELEX), 0.983 ± 0.0562 fold-change vs cycle 0 in experiment [1] and 1.01 ± 0.0396 fold-change vs cycle 0 in experiment [2].

On to AAACAC, for which the figures for the binding signal (in the experiment with SALL4 ZFC4 WT (HT-SELEX); in experiment [1]; in experiment [2]) were 1.06 ± 0.0292 fold-change vs cycle 0, 1.16 ± 0.0244 fold-change vs cycle 0 and 1.189 ± 0.0109 fold-change vs cycle 0, respectively.

For the sequence CCCTCC, the binding signal in the experiment with SALL4 ZFC4 WT (HT-SELEX) was 0.318 ± 0.0193 fold-change vs cycle 0; in experiment [1], 0.362 ± 0.0224 fold-change vs cycle 0; in experiment [2], 0.457 ± 0.0716 fold-change vs cycle 0.

Consider AAACCG, for which the binding signal with SALL4 ZFC4 WT (HT-SELEX) stood at 0.532 ± 0.0183 fold-change vs cycle 0; in experiment [1] it was 0.604 ± 0.0163 fold-change vs cycle 0; in experiment [2] it was 0.705 ± 0.0593 fold-change vs cycle 0.

Consider CTTAGC, for which the binding signal with SALL4 ZFC4 WT (HT-SELEX) is 0.73 ± 0.019 fold-change vs cycle 0; in experiment [1] it was 0.843 ± 0.0192 fold-change vs cycle 0; in experiment [2], 0.8905 ± 0.00272 fold-change vs cycle 0.

In the case of GTAAAC, the binding signal in the experiment with SALL4 ZFC4 WT (HT-SELEX) is 1.27 ± 0.0422 fold-change vs cycle 0; in experiment [1], 1.39 ± 0.0625 fold-change vs cycle 0; in experiment [2] it was 1.32 ± 0.0873 fold-change vs cycle 0.

Turning to CTCCGA, the results for the binding signal (with SALL4 ZFC4 WT (HT-SELEX); in experiment [1]; in experiment [2]) were 0.382 ± 0.00698 fold-change vs cycle 0, 0.433 ± 0.0122 fold-change vs cycle 0 and 0.589 ± 0.0734 fold-change vs cycle 0, respectively.

For the sequence TAGAAA, the figures for the binding signal (with SALL4 ZFC4 WT (HT-SELEX); in experiment [1]; in experiment [2]) were 2.03 ± 0.103 fold-change vs cycle 0, 1.91 ± 0.061 fold-change vs cycle 0 and 1.69 ± 0.141 fold-change vs cycle 0, respectively.

For the sequence CGCTAA, the binding signal with SALL4 ZFC4 WT (HT-SELEX) stood at 0.488 ± 0.0307 fold-change vs cycle 0; in experiment [1] it was 0.562 ± 0.0185 fold-change vs cycle 0; in experiment [2], 0.667 ± 0.039 fold-change vs cycle 0.

Regarding CACGAC, the binding signal was determined as 0.303 ± 0.0099 fold-change vs cycle 0 in the experiment with SALL4 ZFC4 WT (HT-SELEX), 0.381 ± 0.0158 fold-change vs cycle 0 in experiment [1] and 0.501 ± 0.0536 fold-change vs cycle 0 in experiment [2].

Turning to ACGTTC, the binding signal worked out at 0.7 ± 0.0339 fold-change vs cycle 0 with SALL4 ZFC4 WT (HT-SELEX), 0.844 ± 0.024 fold-change vs cycle 0 in experiment [1] and 0.8714 ± 0.00795 fold-change vs cycle 0 in experiment [2].

As for CCGATC, the binding signal is 0.399 ± 0.0279 fold-change vs cycle 0 with SALL4 ZFC4 WT (HT-SELEX), 0.473 ± 0.0177 fold-change vs cycle 0 in experiment [1] and 0.64 ± 0.0658 fold-change vs cycle 0 in experiment [2].

Take ACTGCT: the figures for the binding signal (in the experiment with SALL4 ZFC4 WT (HT-SELEX); in experiment [1]; in experiment [2]) were 0.712 ± 0.054 fold-change vs cycle 0, 0.797 ± 0.0817 fold-change vs cycle 0 and 0.89 ± 0.0309 fold-change vs cycle 0, respectively.

For CAGAGG, the binding signal with SALL4 ZFC4 WT (HT-SELEX) was found to be 0.463 ± 0.0456 fold-change vs cycle 0; in experiment [1] it was 0.548 ± 0.0393 fold-change vs cycle 0; in experiment [2], 0.65 ± 0.0673 fold-change vs cycle 0.

Consider GTGAAC, for which the binding signal in the experiment with SALL4 ZFC4 WT (HT-SELEX) was determined as 0.832 ± 0.046 fold-change vs cycle 0; in experiment [1] it was 0.941 ± 0.022 fold-change vs cycle 0; in experiment [2] it was 1.01 ± 0.0456 fold-change vs cycle 0.

With GCAATA, the binding signal with SALL4 ZFC4 WT (HT-SELEX) is 1.12 ± 0.0362 fold-change vs cycle 0; in experiment [1] it was 1.04 ± 0.028 fold-change vs cycle 0; in experiment [2], 1.11 ± 0.028 fold-change vs cycle 0.

As to AGGGGA, the figures for the binding signal (in the experiment with SALL4 ZFC4 WT (HT-SELEX); in experiment [1]; in experiment [2]) were 0.532 ± 0.0414 fold-change vs cycle 0, 0.608 ± 0.0303 fold-change vs cycle 0 and 0.671 ± 0.0432 fold-change vs cycle 0, respectively.

Regarding GATAGA, the binding signal came out at 1.32 ± 0.045 fold-change vs cycle 0 in the experiment with SALL4 ZFC4 WT (HT-SELEX), 1.46 ± 0.0749 fold-change vs cycle 0 in experiment [1] and 1.38 ± 0.128 fold-change vs cycle 0 in experiment [2].

Consider ACATGA, for which the binding signal with SALL4 ZFC4 WT (HT-SELEX) was found to be 1.38 ± 0.0574 fold-change vs cycle 0; in experiment [1], 1.49 ± 0.0283 fold-change vs cycle 0; in experiment [2], 1.4 ± 0.088 fold-change vs cycle 0.

Consider CTCTGC, for which the binding signal worked out at 0.35 ± 0.0408 fold-change vs cycle 0 with SALL4 ZFC4 WT (HT-SELEX), 0.396 ± 0.021 fold-change vs cycle 0 in experiment [1] and 0.522 ± 0.0742 fold-change vs cycle 0 in experiment [2].

For the sequence CCACAG, the binding signal in the experiment with SALL4 ZFC4 WT (HT-SELEX) was determined as 0.371 ± 0.0258 fold-change vs cycle 0; in experiment [1] it was 0.424 ± 0.0221 fold-change vs cycle 0; in experiment [2], 0.535 ± 0.0512 fold-change vs cycle 0.
